This is a sample that favours compounds with a hit; in the whole collection about 2.8% have one here.
Furin inh – human furin inhibition | AID 463115 | 220,000 tested, 0.061% active | inhibition, % at 20 µM or 30 µM | purified furin, fluorogenic substrate cleavage | P09958; in the data active = inhibition above about 25%
Target sequence (P09958 108-714 limits assumed): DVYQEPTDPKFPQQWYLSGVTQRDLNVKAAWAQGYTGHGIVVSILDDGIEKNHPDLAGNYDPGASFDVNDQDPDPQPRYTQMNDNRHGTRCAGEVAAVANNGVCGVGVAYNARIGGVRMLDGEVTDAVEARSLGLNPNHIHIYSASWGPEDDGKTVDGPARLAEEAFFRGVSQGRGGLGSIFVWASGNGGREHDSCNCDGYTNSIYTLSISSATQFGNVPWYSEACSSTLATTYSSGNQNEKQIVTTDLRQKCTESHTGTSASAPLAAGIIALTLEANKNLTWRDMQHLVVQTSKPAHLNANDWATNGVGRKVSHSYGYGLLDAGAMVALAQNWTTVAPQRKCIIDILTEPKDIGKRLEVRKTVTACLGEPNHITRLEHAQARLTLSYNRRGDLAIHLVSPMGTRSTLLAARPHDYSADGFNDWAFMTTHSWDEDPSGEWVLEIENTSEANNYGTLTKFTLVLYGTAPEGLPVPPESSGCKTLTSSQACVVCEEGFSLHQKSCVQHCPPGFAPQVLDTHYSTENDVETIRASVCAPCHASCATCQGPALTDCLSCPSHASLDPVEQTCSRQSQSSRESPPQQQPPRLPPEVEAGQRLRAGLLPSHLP
EP2 antag – blocks the human prostaglandin E2 receptor EP2; P43116; C6 glioma cells expressing human EP2, cAMP TR-FRET; cells stimulated with saturating PGE2; inhibition, % at 25 µM; 260,000 tested, 0.52% active; AID 1422;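 active = percent inhibition above 40 after rounding to a whole number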;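 note: rat C6 glioma host cells with rolipram phosphodiesterase inhibitor present; the protocol text gives 20 µM as final concentration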
EP2 mod – modulators of human EP2 prostaglandin E2 receptor | 260,000 tested, 0.83% active | AID 940 | induction, % at 25 µM | EP2-expressing cells, cAMP HTRF FRET, PGE2 co-stimulation;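 active = compounds whose cAMP rise, as percent of the full-agonist control response, exceeds 60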;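 note: rat C6 glioma line stably carrying human EP2 under a CMV promoter; the protocol text gives 20 µM as final concentration; 100% = response of wells given 1 µM PGE2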
p47phox inh – blocks human p47phox regulatory protein of NADPH oxidases | AID 1274 | 220,000 tested, 0.53% active | P14598 | inhibition, % at 24.7 µM | p47phox/p22phox peptide binding, fluorescence polarization, 2 h;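 active = inhibition above about 30%, limit read from the data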;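 note: 0% = p47phox with labelled peptide and 100% = labelled peptide alone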
Wee1 stabilizer – blocks degradation of human Wee1 kinase. HeLa Luc-Wee1K328M stability, luciferase luminescence; 100% = proteasome inhibitor MG132 effect. reporter increase, % at 5 µM. 220,000 tested, 1.2% active. AID 1321;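 active = activation above the mean of all tested compounds plus 3 SD, set per screening run, cut at about 8.8% in these data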;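 note: cells exposed to compound for 20 h before luminescence read; 0% = DMSO alone and 100% = MG132 at 30 µM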
HSV replic up – increases HSV replication in cells | maximum fold increase | 220,000 tested, 0.005% active | AID 1956 | HSV replication augmentation in cells, fold increase; in the data active = maximum fold increase above about 1.5; tested in PC3 cells
Starred values were filed as active, the others as inactive.

Screening Cc1ccccc1Cn1c(C(=O)OC(C)C)cc2c1ccn2C returned Furin inh -10.5, EP2 antag 2.3, EP2 mod 53.4, p47phox inh -11.0, Wee1 stabilizer -0.8 and HSV replic up inactive.
For COCCn1c(=O)n(CC(=O)Nc2ccc(OC)c(Cl)c2)c2cccnc21 the results were EP2 antag 0.8 and EP2 mod -26.7.
Screening Fc1ccc2nc(Nc3ccccc3)sc2c1 returned Furin inh -26.1, EP2 antag 6.6, EP2 mod -38.1, p47phox inh -12.5, Wee1 stabilizer 10.6* and HSV replic up inactive.
`O=S(=O)(c1ccc(Cl)s1)N1CCCc2cccc(O)c21` gave Furin inh -20.5, EP2 antag 2.9, EP2 mod -12.6, p47phox inh -1.8, Wee1 stabilizer 9.2* and HSV replic up inactive.
For CSc1ccccc1NC(=O)CSc1nc(-c2cccs2)cc(C(F)(F)F)n1 the results were EP2 antag 4.5 and EP2 mod -43.2.
CCC(C)(C)n1nnnc1C(C(C)C)N(Cc1ccco1)Cc1cc2cc(OC)ccc2[nH]c1=O (centres undefined) was read as EP2 antag 14.7 and EP2 mod 50.0.
`CCCCCCCCCCCCC/C=C/C(O)C(N)CO` (centres undefined) gave EP2 antag 11.3 and EP2 mod -17.5.
Cc1[nH]n(-c2ccccc2)c(=S)c1C=Nc1cccc([N+](=O)[O-])c1 was read as Furin inh -12.0, EP2 antag 19.0, EP2 mod 17.9, p47phox inh 89.0*, Wee1 stabilizer -2.3 and HSV replic up inactive.
For O=C(CN1C(=O)/C(=C2\SC(=S)N(C3CCS(=O)(=O)C3)C2=O)c2ccccc21)Nc1ccccc1 (centres undefined) the results were Furin inh -5.4, EP2 antag 2.8, EP2 mod 12.1, p47phox inh 68.9*, Wee1 stabilizer 1.4 and HSV replic up inactive.
`CCc1ccccc1NC(=S)N1N=CCC1c1ccccc1` (centres undefined) gave Furin inh -27.4, EP2 antag 8.3, EP2 mod 22.8, p47phox inh 4.1, Wee1 stabilizer 8.8* and HSV replic up inactive.
Screening N#CSc1cnc(N)s1 returned EP2 antag 110.5* and EP2 mod -120.5.
For CCN(CC)c1ccc2c(c1)OC(N)=C(C#N)C2c1ccccc1 (centres undefined) the results were EP2 antag 4.6 and EP2 mod -36.0.
Screening O=C(CSc1ccc(F)cc1)Nc1ccc(C2SCCS2)cc1 returned Furin inh -27.5, EP2 antag 5.3, EP2 mod -19.9, p47phox inh -4.8, Wee1 stabilizer 9.5* and HSV replic up inactive.
`O=C(CN1C(=O)c2ccccc2S1(=O)=O)Nc1ccc(S(=O)(=O)N2CCCCC2)cc1` gave Furin inh -6.2, EP2 antag 10.6, EP2 mod -10.3, p47phox inh -8.7, Wee1 stabilizer 9.1* and HSV replic up inactive.
`CC(=O)n1c2ccccc2c2ccccc21` gave Furin inh -22.0, EP2 antag 3.3, EP2 mod 44.2, p47phox inh -9.6, Wee1 stabilizer -3.0 and HSV replic up inactive.
For COC(=O)c1ccc(-n2c(C)ccc2-c2ccccc2)cc1 the results were Furin inh -14.1, EP2 antag 9.6, EP2 mod 60.4, p47phox inh -27.9, Wee1 stabilizer -2.3 and HSV replic up inactive.
For COc1c(C)cc(Br)cc1C(=O)Nc1ccc(Cc2ccncc2)cc1 the results were Furin inh -20.3, EP2 antag 11.4, EP2 mod 63.6*, p47phox inh -13.8, Wee1 stabilizer -0.7 and HSV replic up inactive.
Screening CN1c2ncccc2C(=O)NC12CCN(C(=O)CCN1C(=O)C3CCCCC3C1=O)CC2 (centres undefined) returned EP2 antag 3.6 and EP2 mod -18.6.
Screening Cc1cc2c(cc1C)C(O)CC1(CCN(CC(O)c3ccc4c(c3)CCC4)CC1)O2 (centres undefined) returned EP2 antag 4.8 and EP2 mod -78.2.
Screening Cn1ccnc1Sc1nc(Nc2cccc(Cl)c2)nc(N2CCOCC2)n1 returned Furin inh -16.1, EP2 antag 7.3, EP2 mod 60.7*, p47phox inh -23.2, Wee1 stabilizer -0.3 and HSV replic up inactive.

Screening results (PubChem)
